From PubChem BioAssay (EPA / NIEHS)
Inconclusive results are not listed. Calls of active or inactive are those of the source. The calls were made as follows, unless noted: active = hit-call score of the fitted dose curve at least 0.9, where 1 is the maximum; inactive = score below 0.9.

Tests used:
[1] = target: Glucocorticoid receptor (Homo sapiens) (UniProt P04150); test: ATG_GR_TRANS: Attagene TRANS-FACTORIAL HepG2 Assay for human Glucocorticoid Receptor (GR) (AID 2282978; active = hit-call score of the fitted dose curve at least 0.9, where 1 is the maximum;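 also: activators score as hits since higher reporter transcript over DMSO is fitted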); conditions: HepG2 Attagene TRANS GR reporter, mRNA transcription
Chain of Glucocorticoid receptor (Homo sapiens) (P04150 whole entry, looked up, the tested form may be a part): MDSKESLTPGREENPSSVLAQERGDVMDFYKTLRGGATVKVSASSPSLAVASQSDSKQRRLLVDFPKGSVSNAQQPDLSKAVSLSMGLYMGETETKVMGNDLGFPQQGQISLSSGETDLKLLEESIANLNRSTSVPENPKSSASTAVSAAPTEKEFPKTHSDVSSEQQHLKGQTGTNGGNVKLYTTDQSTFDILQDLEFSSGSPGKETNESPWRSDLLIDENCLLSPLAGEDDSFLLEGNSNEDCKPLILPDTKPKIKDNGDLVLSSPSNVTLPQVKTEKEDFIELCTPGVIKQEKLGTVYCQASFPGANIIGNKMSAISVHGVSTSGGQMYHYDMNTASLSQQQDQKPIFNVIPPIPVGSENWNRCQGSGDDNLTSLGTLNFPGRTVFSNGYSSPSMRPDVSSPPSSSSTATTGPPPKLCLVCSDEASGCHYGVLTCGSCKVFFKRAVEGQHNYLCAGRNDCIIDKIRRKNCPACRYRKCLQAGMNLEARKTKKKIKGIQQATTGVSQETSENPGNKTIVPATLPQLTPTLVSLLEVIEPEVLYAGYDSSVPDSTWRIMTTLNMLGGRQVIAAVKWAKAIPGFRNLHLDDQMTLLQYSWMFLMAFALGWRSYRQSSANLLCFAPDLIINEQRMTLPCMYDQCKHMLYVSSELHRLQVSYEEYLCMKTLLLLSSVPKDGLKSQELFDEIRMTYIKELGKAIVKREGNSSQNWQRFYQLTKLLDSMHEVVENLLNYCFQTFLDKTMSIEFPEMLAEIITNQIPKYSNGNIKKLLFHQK
Summary of the method: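 Readout is reporter transcript from a chimeric GR-Gal4 acting on GAL4-UAS in transfected human HepG2 liver cells after 24 h exposure, quantified by RT-PCR and capillary electrophoresis. Activation fitted upward against DMSO.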

[2] = target: Bile acid receptor (Homo sapiens) (UniProt Q96RI1); test: ATG_FXR_TRANS: Attagene TRANS-FACTORIAL HepG2 Assay for Farnesoid X Receptor (FXR) (AID 2282979; active = hit-call score of the fitted dose curve at least 0.9, where 1 is the maximum;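 also: hits raise reporter mRNA above DMSO so AC50 marks FXR activation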); conditions: HepG2 Attagene TRANS FXR-GAL4 reporter transcription
Chain of Bile acid receptor (Homo sapiens) (Q96RI1 whole entry, looked up, the tested form may be a part): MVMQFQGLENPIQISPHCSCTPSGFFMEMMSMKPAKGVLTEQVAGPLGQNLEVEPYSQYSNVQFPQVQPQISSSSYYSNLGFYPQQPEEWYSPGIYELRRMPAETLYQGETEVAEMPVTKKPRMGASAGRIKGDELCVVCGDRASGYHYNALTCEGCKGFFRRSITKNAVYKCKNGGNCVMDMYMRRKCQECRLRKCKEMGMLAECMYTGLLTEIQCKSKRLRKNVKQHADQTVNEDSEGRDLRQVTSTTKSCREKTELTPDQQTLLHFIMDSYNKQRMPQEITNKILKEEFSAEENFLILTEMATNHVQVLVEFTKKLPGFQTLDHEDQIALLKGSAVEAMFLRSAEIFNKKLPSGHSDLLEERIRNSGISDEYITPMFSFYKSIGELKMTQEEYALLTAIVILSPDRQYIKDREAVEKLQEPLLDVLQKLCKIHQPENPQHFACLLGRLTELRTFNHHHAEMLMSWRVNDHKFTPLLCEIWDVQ
Summary of the method: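 After 24 h chemical treatment of transfected HepG2 cells, GAL4-UAS reporter transcripts driven by an exogenous FXR-GAL4 fusion were measured by RT-PCR and capillary electrophoresis. Increases over DMSO were fitted.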

[3] = target: Oxysterols receptor LXR-alpha (Homo sapiens) (UniProt Q13133); test: ATG_LXRa_TRANS: Attagene TRANS-FACTORIAL HepG2 Assay for human Liver X Receptor alpha (LXRa) (AID 2282980; active = hit-call score of the fitted dose curve at least 0.9, where 1 is the maximum); conditions: HepG2 Attagene TRANS reporter, LXRa transactivation
Chain of Oxysterols receptor LXR-alpha (Homo sapiens) (Q13133 whole entry, looked up, the tested form may be a part): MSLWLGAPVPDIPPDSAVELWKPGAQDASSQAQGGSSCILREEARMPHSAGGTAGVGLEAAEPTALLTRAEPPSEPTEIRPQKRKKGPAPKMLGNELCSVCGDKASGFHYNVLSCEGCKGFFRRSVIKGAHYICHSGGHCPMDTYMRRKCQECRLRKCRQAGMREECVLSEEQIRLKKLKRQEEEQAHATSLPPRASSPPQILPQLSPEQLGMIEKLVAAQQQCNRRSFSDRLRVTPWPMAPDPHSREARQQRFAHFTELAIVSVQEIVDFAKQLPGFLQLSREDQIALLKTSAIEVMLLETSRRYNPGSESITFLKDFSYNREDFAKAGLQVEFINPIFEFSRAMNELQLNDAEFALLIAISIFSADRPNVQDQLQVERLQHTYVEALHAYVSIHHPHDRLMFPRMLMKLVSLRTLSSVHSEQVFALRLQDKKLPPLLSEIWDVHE
Summary of the method: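 In this multiplexed TRANS system, compounds act on HepG2 cells carrying GAL4-UAS reporter units and a receptor-GAL4 fusion for 24 h. Induced reporter RNA is amplified, fluorescently labelled and sized by capillary electrophoresis, with DMSO as baseline.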

[4] = target: Oxysterols receptor LXR-beta (Homo sapiens) (UniProt P55055); test: ATG_LXRb_TRANS: Attagene TRANS-FACTORIAL HepG2 Assay for human Liver X Receptor beta (LXRb) (AID 2282981; active = hit-call score of the fitted dose curve at least 0.9, where 1 is the maximum); conditions: HepG2 Attagene TRANS GAL4-LXRb reporter, mRNA
Chain of Oxysterols receptor LXR-beta (Homo sapiens) (P55055 whole entry, looked up, the tested form may be a part): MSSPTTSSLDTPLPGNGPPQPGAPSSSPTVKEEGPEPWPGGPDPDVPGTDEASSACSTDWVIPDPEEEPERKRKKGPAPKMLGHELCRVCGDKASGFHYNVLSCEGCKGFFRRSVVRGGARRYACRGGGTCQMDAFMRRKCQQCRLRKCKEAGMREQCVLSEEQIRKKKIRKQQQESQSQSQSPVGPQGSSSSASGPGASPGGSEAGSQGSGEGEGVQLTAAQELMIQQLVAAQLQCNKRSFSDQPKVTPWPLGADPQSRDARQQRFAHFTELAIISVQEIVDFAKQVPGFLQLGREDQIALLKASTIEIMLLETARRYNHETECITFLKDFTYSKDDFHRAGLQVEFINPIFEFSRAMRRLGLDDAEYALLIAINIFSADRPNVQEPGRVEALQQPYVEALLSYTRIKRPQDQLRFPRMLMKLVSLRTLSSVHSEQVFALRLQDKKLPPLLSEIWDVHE
Summary of the method: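 After 24 h of chemical treatment, transfected HepG2 cells yield total RNA; reporter cDNA is PCR-amplified, FAM-labelled, HpaI-cut and run on capillary electrophoresis. Signal reflects chimeric LXRb-Gal4 activity on GAL4-UAS reporters.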

[5] = ATG_M_06_TRANS: Attagene TRANS-FACTORIAL HepG2 Assay for M06 Transcription Factor (Internal Marker) (AID 2282983; active = hit-call score of the fitted dose curve at least 0.9, where 1 is the maximum); conditions: HepG2 Attagene TRANS M06 internal marker reporter
Summary of the method: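 Multi-reporter-transfected HepG2, 24 h treatment; reporter transcripts quantified via RT-PCR, primer-extension labelling and CE. DMSO-normalized gain-of-signal fit.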

[6] = target: Transcriptional activator Myb (Homo sapiens) (UniProt P10242); test: ATG_Myb_CIS: Attagene CIS-FACTORIAL HepG2 Assay for human Myeloblastosis (Myb) Proto-Oncogene Transcription Factor (AID 2282986); conditions: HepG2 Attagene CIS-FACTORIAL Myb reporter transcription; actives raise or lower the signal
Chain of Transcriptional activator Myb (Homo sapiens) (P10242 whole entry, looked up): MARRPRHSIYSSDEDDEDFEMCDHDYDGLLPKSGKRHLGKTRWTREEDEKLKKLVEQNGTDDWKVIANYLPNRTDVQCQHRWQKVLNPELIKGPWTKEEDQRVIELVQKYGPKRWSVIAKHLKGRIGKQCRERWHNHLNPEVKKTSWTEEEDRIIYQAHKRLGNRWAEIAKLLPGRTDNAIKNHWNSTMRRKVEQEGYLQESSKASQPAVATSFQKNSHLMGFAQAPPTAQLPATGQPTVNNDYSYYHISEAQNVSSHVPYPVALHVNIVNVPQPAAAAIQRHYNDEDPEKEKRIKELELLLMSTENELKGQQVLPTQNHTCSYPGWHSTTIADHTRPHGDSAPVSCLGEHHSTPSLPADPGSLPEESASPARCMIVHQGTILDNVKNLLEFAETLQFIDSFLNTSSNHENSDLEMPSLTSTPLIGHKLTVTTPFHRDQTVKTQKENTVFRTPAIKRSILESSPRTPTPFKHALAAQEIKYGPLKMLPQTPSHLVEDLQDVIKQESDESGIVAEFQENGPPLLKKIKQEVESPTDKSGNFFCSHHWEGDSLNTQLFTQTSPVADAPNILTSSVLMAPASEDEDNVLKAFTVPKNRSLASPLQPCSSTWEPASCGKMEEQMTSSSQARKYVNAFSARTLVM
Summary of the method: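 Reporter mRNA is quantified by RT-PCR and capillary electrophoresis 24 h after dosing HepG2 cells transfected with cis-regulated reporter units, which track endogenous transcription factor activity. Gain and loss of signal are fitted versus DMSO baseline.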

[7] = target: Nuclear respiratory factor 1 (Homo sapiens) (UniProt Q16656); test: ATG_NRF1_CIS: Attagene CIS-FACTORIAL HepG2 Assay for human Nuclear Respiratory Factor 1 (NRF1) Orphan Gene (AID 2282987); conditions: HepG2 NRF1 cis-element reporter, Attagene multiplex; actives raise or lower the signal
Chain of Nuclear respiratory factor 1 (Homo sapiens) (Q16656 whole entry, looked up): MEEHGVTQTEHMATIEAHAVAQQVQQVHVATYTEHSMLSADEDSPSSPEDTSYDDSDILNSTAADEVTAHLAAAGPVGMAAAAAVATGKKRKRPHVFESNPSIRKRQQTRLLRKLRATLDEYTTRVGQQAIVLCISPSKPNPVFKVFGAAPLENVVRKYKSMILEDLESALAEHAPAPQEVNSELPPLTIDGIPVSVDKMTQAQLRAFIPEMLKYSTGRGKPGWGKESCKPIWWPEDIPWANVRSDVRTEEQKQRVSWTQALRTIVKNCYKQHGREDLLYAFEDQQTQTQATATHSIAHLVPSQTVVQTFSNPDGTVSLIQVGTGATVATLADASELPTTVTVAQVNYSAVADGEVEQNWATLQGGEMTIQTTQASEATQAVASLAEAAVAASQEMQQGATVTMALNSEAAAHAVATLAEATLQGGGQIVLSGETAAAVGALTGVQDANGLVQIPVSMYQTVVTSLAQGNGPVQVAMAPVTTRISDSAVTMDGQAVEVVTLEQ
Summary of the method: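 Endogenous NRF1-driven reporter transcription in transfected HepG2 cells after 24 h treatment. Readout: RT-PCR products, 6-FAM labelled and resolved by capillary electrophoresis; changes fitted both directions relative to DMSO.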

[8] = ATG_NFI_CIS: Attagene CIS-FACTORIAL HepG2 Assay for human Nuclear Factor I (NFI) (AID 2282989); conditions: HepG2 cis-regulatory reporter, NFI response element transcription; actives raise or lower the signal
Summary of the method: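 Multiplexed cis-reporter system in human HepG2 cells reports native TF activity as reporter mRNA induction 24 h post-dose. Fragments labelled with 6-FAM, HpaI-digested and resolved by capillary electrophoresis; activity fitted both directions versus DMSO.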

[9] = target: Myc proto-oncogene protein (Homo sapiens) (UniProt P01106); test: ATG_Myc_CIS: Attagene CIS-FACTORIAL HepG2 Assay for human Myelocytomatosis (Myc) Proto-Oncogene Transcription Factor (AID 2282990); conditions: HepG2, Attagene cis-reporter transcription factor activity; actives raise or lower the signal
Summary of the method: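 After 24 h chemical treatment of HepG2 cells carrying multiplexed cis-regulated reporter constructs, reporter transcripts quantified by RT-PCR and capillary electrophoresis of fluorescent fragments. Gain or loss fitted against DMSO baseline.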

[10] = ATG_NF_kB_CIS: Attagene CIS-FACTORIAL HepG2 Assay for human Nuclear Factor Kappa B (NF-kB) (AID 2282991); conditions: HepG2 Attagene cis-factorial NF-kB reporter mRNA; actives raise or lower the signal
Summary of the method: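 Readout is reporter transcript level, gain or loss versus DMSO, measured 24 h post-dose via RT-PCR, fluorescent labelling and capillary electrophoresis. Human HepG2 liver cells carried transiently transfected CIS reporter constructs reflecting endogenous factors.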

[11] = ATG_NRF2_ARE_CIS: Attagene CIS-FACTORIAL HepG2 Assay for human Nuclear Factor Erythroid 2 Related Factor 2 (NFR2) response to Antioxidant Response Elements (ARE) (AID 2282992); conditions: HepG2 Attagene ARE/NRF2 reporter, transcription factor activity; actives raise or lower the signal;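 as to AC50: reporter mRNA level measured by RT-PCR and capillary electrophoresis fluorescence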
Summary of the method: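 Fluorescence intensity of reporter-specific cDNA fragments, separated by capillary electrophoresis, reflects mRNA induction in transfected HepG2 cells at 24 h. Activity is fitted bidirectionally, DMSO serving as baseline.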

[12] = ATG_Oct_MLP_CIS: Attagene CIS-FACTORIAL HepG2 Assay for human Octamer-Binding Transcription Factor (Oct) (AID 2282993); conditions: HepG2 Attagene cis-factorial Oct reporter, mRNA; actives raise or lower the signal
Summary of the method: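 After 24 h compound exposure, transfected HepG2 cells were lysed for total RNA; reporter-specific cDNA was PCR-amplified, fluorescently labelled and sized by capillary electrophoresis. Bidirectional curve fitting used DMSO as baseline.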

[13] = target: Cellular tumor antigen p53 (Homo sapiens) (UniProt P04637); test: ATG_p53_CIS: Attagene CIS-FACTORIAL HepG2 Assay for human p53 Transcription Factor (AID 2282994); conditions: HepG2 p53 cis-element reporter, Attagene mRNA; actives raise or lower the signal
Chain of Cellular tumor antigen p53 (Homo sapiens) (P04637 whole entry, looked up): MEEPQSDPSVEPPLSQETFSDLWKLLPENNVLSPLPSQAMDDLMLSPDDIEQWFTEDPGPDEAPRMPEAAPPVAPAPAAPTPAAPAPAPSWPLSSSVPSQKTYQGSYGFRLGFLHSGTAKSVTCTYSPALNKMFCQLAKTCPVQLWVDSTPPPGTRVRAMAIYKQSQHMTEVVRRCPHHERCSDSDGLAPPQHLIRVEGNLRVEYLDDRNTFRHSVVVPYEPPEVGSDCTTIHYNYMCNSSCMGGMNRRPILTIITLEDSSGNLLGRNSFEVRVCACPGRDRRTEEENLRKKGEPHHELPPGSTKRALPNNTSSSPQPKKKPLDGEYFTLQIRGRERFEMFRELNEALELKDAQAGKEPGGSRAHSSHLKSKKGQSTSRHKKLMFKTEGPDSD
Summary of the method: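 Transiently transfected HepG2 (multiple cis reporter transcription units); exposure 24 h; reporter RNA via RT-PCR, 6-FAM extension, 2 h HpaI digest at 37 C, CE detection; DMSO baseline.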

[14] = target: Nuclear receptor subfamily 4 group A member 2 (Homo sapiens) (UniProt P43354); test: ATG_NURR1_TRANS: Attagene TRANS-FACTORIAL HepG2 Assay for human Nuclear Receptor Related Protein 1 (NURR1) (AID 2282985; active = hit-call score of the fitted dose curve at least 0.9, where 1 is the maximum); conditions: HepG2 Attagene TRANS reporter, mRNA readout
Chain of Nuclear receptor subfamily 4 group A member 2 (Homo sapiens) (P43354 whole entry, looked up, the tested form may be a part): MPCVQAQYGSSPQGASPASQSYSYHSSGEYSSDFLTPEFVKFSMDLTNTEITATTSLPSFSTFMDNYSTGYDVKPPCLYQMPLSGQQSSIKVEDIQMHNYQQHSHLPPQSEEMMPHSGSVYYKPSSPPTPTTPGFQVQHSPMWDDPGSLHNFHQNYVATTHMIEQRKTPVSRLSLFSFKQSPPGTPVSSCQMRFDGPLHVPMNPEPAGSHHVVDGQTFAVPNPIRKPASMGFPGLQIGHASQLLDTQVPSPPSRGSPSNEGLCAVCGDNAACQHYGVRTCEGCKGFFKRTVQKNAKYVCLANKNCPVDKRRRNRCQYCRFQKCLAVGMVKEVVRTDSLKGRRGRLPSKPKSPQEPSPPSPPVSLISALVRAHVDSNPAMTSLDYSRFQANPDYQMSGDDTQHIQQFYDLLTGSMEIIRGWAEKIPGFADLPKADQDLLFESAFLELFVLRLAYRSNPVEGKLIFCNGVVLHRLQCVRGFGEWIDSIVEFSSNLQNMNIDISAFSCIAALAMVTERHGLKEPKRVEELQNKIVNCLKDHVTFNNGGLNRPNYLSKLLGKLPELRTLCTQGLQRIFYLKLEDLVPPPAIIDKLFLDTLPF
Summary of the method: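 Measures transcriptional activation by an exogenous NR-Gal4 chimera in transfected HepG2 liver cells. After 24 h, reporter RNA is reverse-transcribed, amplified and resolved by capillary electrophoresis; DMSO defines baseline.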

[15] = BSK_3C_TissueFactor: BioMAP Diversity Plus: 3C Assay for Tissue Factor Biomarker Activity (AID 2282997); conditions: BioMAP 3C HUVEC, tissue factor biomarker readout; actives raise or lower the signal
Summary of the method: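 In this endothelial system, HUVEC are treated for 24 h and Tissue Factor is assessed by ELISA, normalised to DMSO.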

[16] = BSK_3C_uPAR: BioMAP Diversity Plus: 3C Assay for Urokinase-type plasminogen activator receptor (uPAR) Biomarker Activity (AID 2282998); conditions: BioMAP 3C HUVEC, uPAR biomarker ELISA; actives raise or lower the signal
Summary of the method: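 Values derive from bidirectional curve fitting relative to DMSO, which served as baseline of activity. uPAR was measured by ELISA in human umbilical vein endothelial primary cultures 24 h after compound addition.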

[17] = BSK_3C_VCAM1: BioMAP Diversity Plus: 3C Assay for Vascular cell adhesion molecule 1 (VCAM1) Biomarker Activity (AID 2282999); conditions: BioMAP 3C HUVEC, VCAM1 ELISA, cytokine-stimulated; actives raise or lower the signal
Summary of the method: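 Activity fitted in both directions relative to DMSO, with ELISA measurement of the surface marker on primary HUVEC (3C) at 24 h post-treatment; parallel SRB staining (0.1% SRB, TCA-fixed, 560 nm) flagged overt cytotoxicity.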

[18] = BSK_4H_Eotaxin3: BioMAP Diversity Plus: 4H Assay for Eotaxin 3 Biomarker Activity (AID 2283000); conditions: primary human endothelial cells (HUVEC); actives raise or lower the signal
Summary of the method: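 ELISA quantitation of CCL26 (Eotaxin-3) protein from chemically dosed human vascular endothelial cells at 24 h; increases and decreases both scored relative to DMSO-treated baseline.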

[19] = target: Hepatocyte nuclear factor 4-alpha (Homo sapiens) (UniProt P41235); test: ATG_HNF4a_TRANS: Attagene TRANS-FACTORIAL HepG2 Assay for human Hepatocyte Nuclear Factor 4 alpha (HNF4a) (AID 2282982; active = hit-call score of the fitted dose curve at least 0.9, where 1 is the maximum); conditions: HepG2 HNF4a transactivation reporter, mRNA readout
Chain of Hepatocyte nuclear factor 4-alpha (Homo sapiens) (P41235 whole entry, looked up): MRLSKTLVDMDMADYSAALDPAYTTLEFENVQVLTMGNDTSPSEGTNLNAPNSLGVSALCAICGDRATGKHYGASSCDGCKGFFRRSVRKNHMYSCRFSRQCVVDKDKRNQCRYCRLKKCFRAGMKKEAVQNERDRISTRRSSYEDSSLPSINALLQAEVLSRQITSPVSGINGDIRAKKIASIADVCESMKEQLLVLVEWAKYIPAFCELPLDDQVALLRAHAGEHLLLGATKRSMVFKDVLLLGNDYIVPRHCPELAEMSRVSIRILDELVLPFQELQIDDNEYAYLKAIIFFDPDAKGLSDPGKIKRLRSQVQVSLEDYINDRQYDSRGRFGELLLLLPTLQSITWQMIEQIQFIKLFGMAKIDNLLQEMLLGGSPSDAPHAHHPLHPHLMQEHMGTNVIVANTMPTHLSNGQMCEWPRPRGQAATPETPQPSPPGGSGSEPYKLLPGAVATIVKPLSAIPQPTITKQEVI
Summary of the method: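 Multiplexed reporter assay: transfected HepG2, 24 h exposure, total RNA → oligo(dT) RT → PCR → 6-FAM extension → HpaI digest → CE fluorescence. DMSO = negative control.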

[20] = ATG_M_32_TRANS: Attagene TRANS-FACTORIAL HepG2 Assay for M32 Transcription Factor (Internal Marker) (AID 2282984; active = hit-call score of the fitted dose curve at least 0.9, where 1 is the maximum;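 also: transcript level of a background control reporter unit measured by RT-PCR and capillary electrophoresis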); conditions: HepG2 Attagene TRANS M32 internal marker reporter
Summary of the method: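 Cell-based TRANS-format assay in HepG2: exogenous chimeric GAL4 reporter units transiently expressed, compounds applied 24 h. Reporter mRNA detected by RT-PCR plus capillary electrophoresis; this readout is an internal background marker.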

Measured: AC50

CC(C)(N)CO
not listed: [14] | [15] | [16] | [17] | [18] | [19] | [20]
inactive: all other assays above

C#C[C@]1(O)CC[C@H]2[C@@H]3CCC4=Cc5oncc5C[C@]4(C)[C@H]3CC[C@@]21C
active: [3] 26.4 µM | [6] 52.5 µM | [8] 57.1 µM | [12] 29 µM | [13] 24.7 µM | [16] 6.51 µM
not listed: [4] | [19] | [20]
inactive: all other assays above

OCCN1CCNCC1
inactive: [1] | [2] | [4] | [19] | [5] | [14] | [7] | [8] | [9] | [11] | [13]

BrC1CCC(Br)C(Br)CCC(Br)C(Br)CCC1Br (centres undefined)
active: [7] 110 µM | [11] 23.1 µM | [12] 58.6 µM | [16] 3.22 µM | [17] 4.6 µM | [18] 3.25 µM
not listed: [4] | [8] | [19] | [20]
inactive: all other assays above

NC(=O)c1ccccc1Cl
inactive: [1] | [2] | [3] | [20] | [14] | [6] | [7] | [9] | [10]
active: [8] 61.6 µM | [11] 25.8 µM | [12] 55.1 µM | [13] 143 µM

CC(CCO)CCc1ccccc1 (centres undefined)
not listed: [4] | [7] | [13] | [15] | [16] | [17] | [18] | [19]
inactive: all other assays above

CN(C)CCCN
not listed: [3] | [7] | [14] | [15] | [16] | [17] | [18]
inactive: all other assays above

CC(C#N)(CCC(=O)O)N=NC(C)(C#N)CCC(=O)O (centres undefined)
not listed: [8] | [10] | [14] | [15] | [16] | [17] | [18] | [19]
inactive: all other assays above

COc1c(Cl)c(Cl)c(Cl)c(Cl)c1Cl
inactive: [1] | [2] | [19] | [5] | [6] | [7] | [8] | [9] | [11] | [12]

CSc1nnc(C(C)(C)C)c(=O)[nH]1
not listed: [3] | [4] | [5] | [14] | [15] | [16] | [17] | [18]
inactive: all other assays above
